Sequences and labels used below:
T1: RBFOX1 RRM (Homo sapiens, UniProt Q9NWB1 109-208)
T1 sequence: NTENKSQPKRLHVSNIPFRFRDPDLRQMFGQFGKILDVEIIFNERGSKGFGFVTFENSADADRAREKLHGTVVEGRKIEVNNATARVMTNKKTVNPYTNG

B1: CAGCUCA (DNA:RNA)
RNA: GGGAGACCGGAAUUCAGAUUGUCCCAGCUCAUUAAAUCCCGUCGUAGCCACCA
DNA 1: CAATCTGAATTCCGGTCTCCC
DNA 2: TGGTGGCTACGACGGGATT
B2: GUAUCUG (DNA:RNA)
RNA: GGGAGACCGGAAUUCAGAUUGUCCGUAUCUGUUAAAUCCCGUCGUAGCCACCA
DNA 1: CAATCTGAATTCCGGTCTCCC
DNA 2: TGGTGGCTACGACGGGATT
B3: AAUGCCC (DNA:RNA)
RNA: B1 RNA with C25A, G27U, C28G, U29C, A31C
DNA 1: CAATCTGAATTCCGGTCTCCC
DNA 2: TGGTGGCTACGACGGGATT
B4: UGAACGA (DNA:RNA)
RNA: B2 RNA with G25U, U26G, U28A, U30G, G31A
DNA 1: CAATCTGAATTCCGGTCTCCC
DNA 2: TGGTGGCTACGACGGGATT
B5: CUAGAGG (DNA:RNA)
RNA: B2 RNA with G25C, U28G, C29A, U30G
DNA 1: CAATCTGAATTCCGGTCTCCC
DNA 2: TGGTGGCTACGACGGGATT
B6: UAGCGUU (DNA:RNA)
RNA: B1 RNA with C25U, U29G, C30U, A31U
DNA 1: CAATCTGAATTCCGGTCTCCC
DNA 2: TGGTGGCTACGACGGGATT
B7: UGACAAC (DNA:RNA)
RNA: B1 RNA with C25U, A26G, G27A, U29A, C30A, A31C
DNA 1: CAATCTGAATTCCGGTCTCCC
DNA 2: TGGTGGCTACGACGGGATT
B8: AACUUUA (DNA:RNA)
RNA: B1 RNA with C25A, G27C, C28U, C30U
DNA 1: CAATCTGAATTCCGGTCTCCC
DNA 2: TGGTGGCTACGACGGGATT
B9: UGAGUUG (DNA:RNA)
RNA: B2 RNA with G25U, U26G, U28G, C29U
DNA 1: CAATCTGAATTCCGGTCTCCC
DNA 2: TGGTGGCTACGACGGGATT
B10: UGCUGAG (DNA:RNA)
RNA: B2 RNA with G25U, U26G, A27C, C29G, U30A
DNA 1: CAATCTGAATTCCGGTCTCCC
DNA 2: TGGTGGCTACGACGGGATT
B11: GCUGUUG (DNA:RNA)
RNA: B2 RNA with U26C, A27U, U28G, C29U
DNA 1: CAATCTGAATTCCGGTCTCCC
DNA 2: TGGTGGCTACGACGGGATT
B12: GUCCUGU (DNA:RNA)
RNA: B1 RNA with C25G, A26U, G27C, C30G, A31U
DNA 1: CAATCTGAATTCCGGTCTCCC
DNA 2: TGGTGGCTACGACGGGATT
B13: GCUGUCG (DNA:RNA)
RNA: B1 RNA with C25G, A26C, G27U, C28G, A31G
DNA 1: CAATCTGAATTCCGGTCTCCC
DNA 2: TGGTGGCTACGACGGGATT
B14: UGUUCGU (DNA:RNA)
RNA: B2 RNA with G25U, U26G, A27U, U30G, G31U
DNA 1: CAATCTGAATTCCGGTCTCCC
DNA 2: TGGTGGCTACGACGGGATT
B15: UGUCCGU (DNA:RNA)
RNA: B1 RNA with C25U, A26G, G27U, U29C, C30G, A31U
DNA 1: CAATCTGAATTCCGGTCTCCC
DNA 2: TGGTGGCTACGACGGGATT
B16: UGUGUGG (DNA:RNA)
RNA: B1 RNA with C25U, A26G, G27U, C28G, C30G, A31G
DNA 1: CAATCTGAATTCCGGTCTCCC
DNA 2: TGGTGGCTACGACGGGATT
B17: UGUGGUG (DNA:RNA)
RNA: B2 RNA with G25U, U26G, A27U, U28G, C29G
DNA 1: CAATCTGAATTCCGGTCTCCC
DNA 2: TGGTGGCTACGACGGGATT
B18: GCUGCUG (DNA:RNA)
RNA: B2 RNA with U26C, A27U, U28G
DNA 1: CAATCTGAATTCCGGTCTCCC
DNA 2: TGGTGGCTACGACGGGATT
B19: UGAGGAG (DNA:RNA)
RNA: B2 RNA with G25U, U26G, U28G, C29G, U30A
DNA 1: CAATCTGAATTCCGGTCTCCC
DNA 2: TGGTGGCTACGACGGGATT
B20: UGGUGUG (DNA:RNA)
RNA: B2 RNA with G25U, U26G, A27G, C29G
DNA 1: CAATCTGAATTCCGGTCTCCC
DNA 2: TGGTGGCTACGACGGGATT
B21: AUCUUGC (DNA:RNA)
RNA: B2 RNA with G25A, A27C, C29U, U30G, G31C
DNA 1: CAATCTGAATTCCGGTCTCCC
DNA 2: TGGTGGCTACGACGGGATT
B22: AUGACCA (DNA:RNA)
RNA: B1 RNA with C25A, A26U, C28A, U29C
DNA 1: CAATCTGAATTCCGGTCTCCC
DNA 2: TGGTGGCTACGACGGGATT
B23: CUAAUUG (DNA:RNA)
RNA: B2 RNA with G25C, U28A, C29U
DNA 1: CAATCTGAATTCCGGTCTCCC
DNA 2: TGGTGGCTACGACGGGATT
B24: GGCCUGU (DNA:RNA)
RNA: B1 RNA with C25G, A26G, G27C, C30G, A31U
DNA 1: CAATCTGAATTCCGGTCTCCC
DNA 2: TGGTGGCTACGACGGGATT
B25: GAUUAGC (DNA:RNA)
RNA: B2 RNA with U26A, A27U, C29A, U30G, G31C
DNA 1: CAATCTGAATTCCGGTCTCCC
DNA 2: TGGTGGCTACGACGGGATT
B26: UGCAACU (DNA:RNA)
RNA: B1 RNA with C25U, A26G, G27C, C28A, U29A, A31U
DNA 1: CAATCTGAATTCCGGTCTCCC
DNA 2: TGGTGGCTACGACGGGATT
B27: GGGCCGG (DNA:RNA)
RNA: B2 RNA with U26G, A27G, U28C, U30G
DNA 1: CAATCTGAATTCCGGTCTCCC
DNA 2: TGGTGGCTACGACGGGATT
B28: UGUUUGC (DNA:RNA)
RNA: B1 RNA with C25U, A26G, G27U, C28U, C30G, A31C
DNA 1: CAATCTGAATTCCGGTCTCCC
DNA 2: TGGTGGCTACGACGGGATT
B29: UGUGUGC (DNA:RNA)
RNA: B1 RNA with C25U, A26G, G27U, C28G, C30G, A31C
DNA 1: CAATCTGAATTCCGGTCTCCC
DNA 2: TGGTGGCTACGACGGGATT
B30: CGUUUGC (DNA:RNA)
RNA: B1 RNA with A26G, G27U, C28U, C30G, A31C
DNA 1: CAATCTGAATTCCGGTCTCCC
DNA 2: TGGTGGCTACGACGGGATT
B31: CUGUCGU (DNA:RNA)
RNA: B2 RNA with G25C, A27G, U30G, G31U
DNA 1: CAATCTGAATTCCGGTCTCCC
DNA 2: TGGTGGCTACGACGGGATT
B32: CGUUCUG (DNA:RNA)
RNA: B2 RNA with G25C, U26G, A27U
DNA 1: CAATCTGAATTCCGGTCTCCC
DNA 2: TGGTGGCTACGACGGGATT
B33: CGUGUGC (DNA:RNA)
RNA: B1 RNA with A26G, G27U, C28G, C30G, A31C
DNA 1: CAATCTGAATTCCGGTCTCCC
DNA 2: TGGTGGCTACGACGGGATT
B34: UGUUCUG (DNA:RNA)
RNA: B2 RNA with G25U, U26G, A27U
DNA 1: CAATCTGAATTCCGGTCTCCC
DNA 2: TGGTGGCTACGACGGGATT
B35: CUGUUGU (DNA:RNA)
RNA: B1 RNA with A26U, C28U, C30G, A31U
DNA 1: CAATCTGAATTCCGGTCTCCC
DNA 2: TGGTGGCTACGACGGGATT
B36: UGUUUUG (DNA:RNA)
RNA: B2 RNA with G25U, U26G, A27U, C29U
DNA 1: CAATCTGAATTCCGGTCTCCC
DNA 2: TGGTGGCTACGACGGGATT
B37: CGUCCUG (DNA:RNA)
RNA: B2 RNA with G25C, U26G, A27U, U28C
DNA 1: CAATCTGAATTCCGGTCTCCC
DNA 2: TGGTGGCTACGACGGGATT
B38: CUGUUUG (DNA:RNA)
RNA: B2 RNA with G25C, A27G, C29U
DNA 1: CAATCTGAATTCCGGTCTCCC
DNA 2: TGGTGGCTACGACGGGATT
B39: CCUGUGC (DNA:RNA)
RNA: B1 RNA with A26C, G27U, C28G, C30G, A31C
DNA 1: CAATCTGAATTCCGGTCTCCC
DNA 2: TGGTGGCTACGACGGGATT

Residue numbers refer to the chain shown, from its start. Over roughly 16,000 sequences, “ka relative to ugcaugu” has its median near 0.0091; the highest 2% begin near 0.032. The full list was thinned out, with the highest values kept by preference.

This assay has as its target T1, RBFOX1 RRM. As to the kind of experiment: EMSA; HiTS-Eq, 1 nM pool, 10 min; buffer printed only for the single-RNA assays: 10 mM Tris pH 7.5, 150 mM NaCl, 3.4 mM EDTA, 0.001% NP-40, 30 C. The settings on record: tags: His6 N-terminal (pET28a); label: 5' 32P. Put shortly: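 Relative association constants, normalised to the cognate motif, were derived by comparing read counts of each RNA species with those of the control reaction. The RNA sequenced was the free fraction, separated by 8% native PAGE after a 10 min equilibration in 50 µL of 1 nM 5′-radiolabelled RNA (7 randomized nucleotides) with increasing concentrations of purified wild-type or mutant RbFox RRM.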
(In general: Mobility shift assays separate free from complexed probe on a gel.)
Turning to B1, the binding signal was 0.00282 KA relative to UGCAUGU.
For B2, the binding signal is 0.015 KA relative to UGCAUGU.
With B3, the binding signal is 0.00474 KA relative to UGCAUGU.
Then B4, with 0.0199 KA relative to UGCAUGU.
Then B5, with 0.00494 KA relative to UGCAUGU; and B6, with 0.0117 KA relative to UGCAUGU.
On to B7, for which the binding signal was 0.00863 KA relative to UGCAUGU.
Then B8, with 0.000524 KA relative to UGCAUGU; and B9, with 0.0276 KA relative to UGCAUGU; and B10, with 0.0319 KA relative to UGCAUGU.
Then B11, with 0.028 KA relative to UGCAUGU.
Then B12, with 0.0155 KA relative to UGCAUGU.
Take B13: the binding signal is 0.0197 KA relative to UGCAUGU.
Then B14, with 0.0328 KA relative to UGCAUGU; and B15, with 0.0131 KA relative to UGCAUGU.
Consider B16, for which the binding signal is 0.0178 KA relative to UGCAUGU.
For B17, the binding signal is 0.0376 KA relative to UGCAUGU.
Turning to B18, the binding signal is 0.0323 KA relative to UGCAUGU.
B19: the binding signal was 0.0109 KA relative to UGCAUGU.
On to B20, for which the binding signal is 0.029 KA relative to UGCAUGU.
Under B21 stands 0.0138 KA relative to UGCAUGU.
Take B22: the binding signal was 0.00337 KA relative to UGCAUGU.
For B23, the binding signal was 0.013 KA relative to UGCAUGU.
For the molecule B24, the binding signal is 0.0238 KA relative to UGCAUGU.
On to B25, for which the binding signal was 0.0124 KA relative to UGCAUGU.
Then B26, with 0.0132 KA relative to UGCAUGU.
Take B27: the binding signal is 0.0124 KA relative to UGCAUGU.
Then B28, with 0.0351 KA relative to UGCAUGU; and B29, with 0.0333 KA relative to UGCAUGU; and B30, with 0.019 KA relative to UGCAUGU.
Then B31, with 0.0193 KA relative to UGCAUGU; and B32, with 0.0207 KA relative to UGCAUGU.
Regarding B33, the binding signal was 0.0146 KA relative to UGCAUGU.
Under B34 stands 0.0328 KA relative to UGCAUGU.
Under B35 stands 0.0226 KA relative to UGCAUGU; under B36, 0.0286 KA relative to UGCAUGU.
Under B37 stands 0.0127 KA relative to UGCAUGU; under B38, 0.0332 KA relative to UGCAUGU; under B39, 0.0232 KA relative to UGCAUGU.

Source of the values: article PMC9911399, “Two distinct binding modes provide the RNA-binding protein RbFox with extraordinary sequence specificity”.
